High-throughput results (PubChem)
Only some compounds are listed: those with a hit (about 1.4% of all), similar ones and a draw of the others.
Mtb MbtI inh: inhibitors of Mycobacterium tuberculosis siderophore enzyme MbtI. inhibition, % (concentration not given with the values). AID 493033. purified MbtI enzyme, fluorescence intensity read-out. actives 0.89% (n = 100,000); in the data active means inhibition mostly above about 56%, no sharp cut-off; inactive means mostly below about 77%
Mtb MenB inh: Mtb MenB enzyme inhibition; actives 0.43% (n = 100,000); inhibition, % (no concentration beside the values); MenB enzyme assay, absorbance read-out; P9WNP5; in the data active means inhibition above about 21%, passing the limit was not always enough
Target sequence (P9WNP5 whole entry, looked up): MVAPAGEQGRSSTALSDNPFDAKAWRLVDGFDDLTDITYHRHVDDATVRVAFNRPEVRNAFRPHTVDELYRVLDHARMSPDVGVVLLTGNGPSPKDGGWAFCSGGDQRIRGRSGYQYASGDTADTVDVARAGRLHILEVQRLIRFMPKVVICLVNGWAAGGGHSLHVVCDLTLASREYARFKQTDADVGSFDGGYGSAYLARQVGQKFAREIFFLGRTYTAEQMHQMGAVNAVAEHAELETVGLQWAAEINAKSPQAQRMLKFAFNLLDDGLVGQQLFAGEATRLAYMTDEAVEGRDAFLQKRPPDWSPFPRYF
AID504770: growth inhibitors of E. coli YBA685 in a screen for V. cholerae RctB (chromosome II replication) inhibitors | E. coli YBA685 rctB-dependent plasmid, OD600 growth, 3 h; active compounds read low | z-score (concentration not given with the values) | actives 0.27% (n = 130,000); in the data active means z-score below about -2, passing the limit was not always enough
PV pol inh: inhibitors of poliovirus RNA polymerase binding and polymerization; poliovirus polymerase elongation, fluorescence polarization; active compounds read low; % elongation, % (compound at 16.7 µg/mL); actives 0.66% (n = 150,000); AID 588519; in the data active means % elongation below about 90%
* = called active by the depositor; i = inactive; . = not tested or not shown.

SMILES	Mtb MbtI inh	Mtb MenB inh	AID504770	PV pol inh
COc1ccc(CNC(=O)Nc2cn(CC(C)C)c(=O)c3ccccc23)c(OC)c1	.	.	.	-10.0*
O=C(/C=C/c1ccccc1)OC1CCOC1=O (stereo unspecified)	2.6	.	-0.25	100.0
CC(C(=O)N1CCCCCC1)n1sc2ccccc2c1=O (stereo unspecified)	-3.3	-9.5	-0.6	105.0
O=S1(=O)CCC(NC(=S)SCCOc2ccccc2OCCO)C1 (stereo unspecified)	-0.1	18.8	-2.95*	100.0
O=C(OCC(=O)N1CCC(c2ccccc2)=N1)c1ccc(Br)o1	12.7	4.5	-0.05	102.0
O=CNc1ccc(OC(=O)c2cncc(Br)c2)cc1	-7.9	-23.0	-0.15	78.0*
Cc1cccc(NC(=O)CN(C2=NC3CS(=O)(=O)CC3S2)c2ccccc2)c1 (stereo unspecified)	3.6	-66.4	0.7	99.0
C=CCN(CC=C)Cn1nc(Nc2ccccc2F)sc1=S	99.4*	3.4	0.35	107.0
FC(F)(F)c1n[nH]c(=S)n1/N=C/c1c[nH]c2ccccc12	.	-5.0	0.25	95.0
O=C(O)c1ccc2c(c1)CCCN2	.	.	0.75	.
Cc1ccc(CNc2n[nH]c(=S)s2)cc1	.	.	0.5	.
CC(=O)Nc1ccccc1N	.	-16.0	0	111.0
O=c1nc2ccccn2c2c1c(=O)[nH]c1ccccc12	2.8	62.0*	0.1	102.0
NC1(N)OC(CN2C(=O)c3ccccc3C2=O)CS1 (stereo unspecified)	-5.2	5.7	-0.7	101.0
CC(C)(C)C(=O)COC(=O)c1cccnc1SCC(=O)Nc1ccc2c(c1)OCO2	-2.4	7.5	0.9	105.0
O=C(Nc1ccccc1)C(=S)N1CCOCC1	.	-35.6	1.25	82.0*
CC(C)(O/N=C(/C(=O)N[C@@H]1C(=O)N2C(C(=O)[O-])=C(C[n+]3ccccc3)CS[C@H]12)c1csc(N)n1)C(=O)O	2.5	-4.7	.	98.0
CC(C)Nc1nc(NC(N)=O)nc(NC(C)C)n1	2.8	62.0*	0.7	102.0
Nc1nc(-c2cccs2)c(C(=O)C(F)(F)F)s1	63.0*	-5.9	-0.4	100.0
CC(=O)Oc1ccc(OC(C)=O)c(C2=C3C(=O)N(CCc4c[nH]c5ccccc45)CC(=O)N3CCC2)c1	100.3*	12.2	0.3	104.0
CCN(CC)C(=O)COc1ccc2c(CC(=O)O)coc2c1	-8.6	-6.1	-2.6*	104.0
N#Cc1c(NC(=O)C2CC(=O)NN2Cc2ccccc2)sc2c1CCCC2 (stereo unspecified)	9.2	-31.6	-0.35	101.0
CCS(=O)(=O)N1CCN=C1SCc1ccccc1C	.	.	-0.25	.
COc1ccc(OC)c(CNC(=O)Nc2cn(CC(C)C)c(=O)c3ccccc23)c1	.	.	.	25.0*
CC1CCc2nc(SC3CC(=O)C4OCC3O4)nc(C(F)(F)F)c2C1 (stereo unspecified)	.	-5.3	1.1	102.0
SMILES	Mtb MbtI inh	Mtb MenB inh	AID504770	PV pol inh
CSc1nc2c(=S)[nH]c(=S)[nH]c2s1	55.4*	-94.9	-1.1	82.0*
O=C(/C=C/c1ccco1)NC(=S)Nc1ccc(Cl)cc1	27.4	-55.7	-0.05	101.0
O=C1N=C(N2CCCCC2)S/C1=C\c1cccs1	.	-9.3	-0.9	107.0
Cc1ccc(S(=O)(=O)/C=C/C#N)cc1	79.0*	6.4	-4.8*	101.0
COc1ccc(Cl)cc1-n1nnc(-c2nc(-c3ccccc3)no2)c1C	.	.	.	102.0
CCc1cccc(NC(=O)CN(C2=NC3CS(=O)(=O)CC3S2)c2cccc(C)c2)c1 (stereo unspecified)	-4.5	-10.5	-2.45*	100.0
S=c1[nH]nc(-c2ccncc2)n1-c1ccc2c(c1)OCO2	62.3*	-4.2	0.9	99.0
Cc1ccccc1N1C(=O)C(O)C(O)C1=O (stereo unspecified)	-6.4	.	0.3	.
CCS(=O)(=O)c1ccc2oc(SCC(=O)NCc3ccccc3)nc2c1	-5.2	-16.7	-0.05	104.0
COc1ccc(C(=O)N2CCN(CCCc3c[nH]c4ccc(F)cc34)CC2)cc1	.	.	-0.05	.
Cc1nc2ccccc2c(=O)[nH]1	-0.8	13.6	-0.7	96.0
Cc1sc2nc(-c3ccccc3O)[nH]c(=O)c2c1C	.	-10.9	-0.55	75.0*
CCN(c1ccccc1)S(=O)(=O)c1ccc(Cl)cc1	-11.4	-53.2	0.25	102.0
O=C(Nc1ccc(F)c(F)c1)c1cnn(-c2ccccc2)n1	29.0	-42.6	-0.4	90.0*
NNc1nc2ccccc2[nH]c1=S	62.9	i	-3.2*	107.0
COc1ccccc1NC(=O)CSc1nnc(N)s1	.	.	.	83.0*
CC(=Nc1ccc(Cl)cc1)c1cccs1	11.1	-19.0	-0.1	104.0
OCCn1nc2c3ccccc3nc-2n(-c2ccccc2)c1=S	72.3	-40.4	-0.2	85.0*
FC(F)(F)c1cccc(CN2CCSCC2)c1	-2.9	-7.4	-0.3	97.0
COCc1[nH]c(=S)[nH]c(=O)c1Cc1c(F)cccc1Cl	25.6	-28.0	1.55	105.0
NC(=O)c1c(NC(=O)/C=C/c2cccs2)sc2c1CCCC2	52.9*	-43.2	-0.15	99.0
c1ccc(CCn2nnnc2C(c2cccnc2)N2CCCCC2)cc1 (stereo unspecified)	-9.4	-12.5	-0.65	104.0
CCCCCOc1ccc(C(=O)/C=C/C(=O)O)cc1	63.5*	17.7	1.25	96.0
Cc1nnc(SCC(=O)c2c(-c3ccccc3)n(C)c3ccccc23)n(N)c1=O	-5.5	2.4	-0.4	98.0
CCn1ncc(Cl)c(Cl)c1=O	.	-12.8	-1	77.0*
SMILES	Mtb MbtI inh	Mtb MenB inh	AID504770	PV pol inh
O=C(Oc1nsnc1N1CCOCC1)N1CCCCC1	6.8	8.2	0.75	101.0
CN(Cc1ccccc1)C(=O)Cn1ncc2ccsc2c1=O	.	.	-0.75	.
COCC(C)NC(N)=O (stereo unspecified)	-10.2	11.9	0.65	102.0
O=c1oc2c3ccccc3oc(=O)c2c2ccccc12	21.6	-3.0	0.25	99.0
CC1(C)CC(=O)C2=C(C1)OC1=C(C(=O)CC(C)(C)C1)C2c1ccc2c(c1)OCO2	-11.1	-14.2	-0.25	101.0
CC1CN(P2(=O)C=C(c3ccccc3)OC(c3ccccc3)=C2)CC(C)O1 (stereo unspecified)	8.2	-23.1	-0.1	103.0
CN1CCc2nc(NC(=O)CC3Sc4ccccc4NC3=O)sc2C1 (stereo unspecified)	-1.9	-33.0	-2.3	104.0
COc1ccc(NC(=O)c2oc3ccccc3c2NC(=O)Cc2coc3c(C)c(C)ccc23)cc1	.	.	.	-10.0*
CCOC(=O)c1sc(N=NC2=C(O)CCCC2=O)c(C(=O)OCC)c1C	13.7	-39.8	0.75	42.0*
O=c1c2ccccc2nc2ccccn12	108.4	-2.4	0.8	101.0
COC(=O)C1CCCNC1=O (stereo unspecified)	.	-5.3	-0.6	99.0
O=C(C1c2ccccc2Oc2ccccc21)N1CCCCC1	-20.0	-28.1	0.05	100.0
CCc1nnc(NC(=O)C2CCCCC2)s1	99.8*	-18.8	-0.65	101.0
CC1=CC(c2ccccc2)=C(C#N)C(=S)C1CC(=O)c1cccs1 (stereo unspecified)	.	-16.9	0.5	85.0*
O=c1c(-c2ccc3ccccc3n2)coc2cc(O)ccc12	-4.0	-24.2	0.6	126.0
